Reference: PubChem BioAssay (NCI)
This is part of a sample that, as a whole, favours compounds with a hit. Of some 83,000 tested, about 20% had one in any assay.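 Method: cells in 96-well plates; compound added at one concentration; 48 h incubation; percent growth measured; values under 10 scored active.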 Activity calls are given as the source filed them.

Legend:
Test in all cases: NCI-60 one-dose screen, 48 h (100 = growth as untreated, 0 = no growth, -100 = all killed)
Details in all cases: 10 µM unless noted
HT29 colon = tested on: HT29 colon
SNB-75 CNS = tested on: SNB-75 CNS
SNB-19 CNS = tested on: SNB-19 CNS
U251 CNS = tested on: U251 CNS
PC-3 prostate = tested on: PC-3 prostate
SK-MEL-5 melanoma = tested on: SK-MEL-5 melanoma
UACC-62 melanoma = tested on: UACC-62 melanoma
LOX IMVI melanoma = tested on: LOX IMVI melanoma
SK-MEL-28 melanoma = tested on: SK-MEL-28 melanoma
SK-MEL-2 melanoma = tested on: SK-MEL-2 melanoma
EKVX NSCLC = tested on: EKVX NSCLC
UO-31 renal = tested on: UO-31 renal
TK-10 renal = tested on: TK-10 renal
ACHN renal = tested on: ACHN renal
CAKI-1 renal = tested on: CAKI-1 renal
A498 renal = tested on: A498 renal
SN12C renal = tested on: SN12C renal
CCRF-CEM leukemia = tested on: CCRF-CEM leukemia
MOLT-4 leukemia = tested on: MOLT-4 leukemia
SR leukemia = tested on: SR leukemia

Measured: growth

O=C1Cc2cc(CCN3CCN(CCOCCO)CC3)c(Cl)cc2N1Cc1ccc(-c2ccccc2-c2nn[nH]n2)cc1
inactive: HT29 colon 94.2% | SNB-75 CNS 82.6% | SNB-19 CNS 90.5% | U251 CNS 94.1% | PC-3 prostate 56.1% | SK-MEL-5 melanoma 100% | UACC-62 melanoma 74.9% | LOX IMVI melanoma 89.7% | SK-MEL-28 melanoma 101% | SK-MEL-2 melanoma 81.1% | EKVX NSCLC 47.4% | UO-31 renal 79.5% | TK-10 renal 111% | ACHN renal 84.1% | CAKI-1 renal 61% | A498 renal 59.9%

COc1ccc2c(c1)C(=O)/C(=C/c1ccc([N+](=O)[O-])s1)O2
inactive: SNB-75 CNS 12.2% | CAKI-1 renal 29.7% | A498 renal 99.6% | SR leukemia 11.4%
active: HT29 colon -22.7% | SNB-19 CNS -5.72% | U251 CNS -50.7% | PC-3 prostate -15.7% | SK-MEL-5 melanoma -13.5% | UACC-62 melanoma -48% | LOX IMVI melanoma -24.9% | SK-MEL-28 melanoma -33.9% | SK-MEL-2 melanoma -49.1% | SN12C renal -8.43% | UO-31 renal -79.1% | TK-10 renal -15.3% | ACHN renal -54% | CCRF-CEM leukemia 0.726% | MOLT-4 leukemia 5.68%

Clc1ccc(-n2cnc3c(Cl)ncnc32)cc1Cl
inactive: HT29 colon 74.8% | SNB-75 CNS 99.5% | SNB-19 CNS 91.5% | U251 CNS 78.2% | PC-3 prostate 110% | SK-MEL-5 melanoma 103% | UACC-62 melanoma 85.4% | LOX IMVI melanoma 36.6% | SK-MEL-28 melanoma 64.1% | SK-MEL-2 melanoma 89.7% | EKVX NSCLC 88.5% | SN12C renal 100% | UO-31 renal 114% | TK-10 renal 89.3% | ACHN renal 95.7% | CAKI-1 renal 28.4% | MOLT-4 leukemia 82.6% | SR leukemia 19.5%

O=[P@@]1(c2ccccc2)O[C@H](COCc2ccccc2)[C@@H](OCc2ccccc2)[C@H](OCc2ccccc2)[C@H]1NCc1ccccc1
inactive: HT29 colon 10.9% | SNB-75 CNS 27.9% | SNB-19 CNS 33.9% | U251 CNS 20.9% | PC-3 prostate 10.5% | SK-MEL-5 melanoma 38% | UACC-62 melanoma 24% | SK-MEL-28 melanoma 49.2% | SK-MEL-2 melanoma 29.5% | EKVX NSCLC 17.6% | TK-10 renal 13.5% | ACHN renal 10% | CCRF-CEM leukemia 15.9%
active: LOX IMVI melanoma 5.71% | SN12C renal -39.4% | UO-31 renal -7.83% | MOLT-4 leukemia 0.343% | SR leukemia -2.72%
